Molecules are shown by their SMILES. The source made the active and inactive calls. How the source made its calls: active means hit-call score of the fitted dose curve at least 0.9, where 1 is the maximum; inactive means score below 0.9.

Read-out in the experiment: Heat shock 70 kDa protein 1 (HSPA1A), gene 3303
The experiment in a line: LTEA_HepaRG_HSPA1A: Life Technologies and Expression Analysis (LTEA) Assay for Heat shock 70 kDa protein 1 (HSPA1A) using HepaRG (AID 2283502). The following applies: mRNA level, 48 h; actives raise or lower the signal. Summed up: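 An oxidative-stress marker readout: HepaRG cells treated 48 h in duplicate with an eight-point series (highest 100 uM) had HSPA1A mRNA quantified by TaqMan qRT-PCR. Activity was fitted in both directions using 0.5% DMSO as baseline.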
On to `CC(C)(C)c1cc(C(C)(C)C)c(O)c(C(C)(C)C)c1`, for which the molecule was called inactive.

Take `Cc1cc(C)c(O)c(C)c1`: the molecule was called inactive.

As to `CCCCC(CC)COC(=O)CCCCC(=O)OCc1ccccc1` (stereo unspecified), the molecule was classed as inactive.

As to `c1ccc2c(c1)ccc1ccccc12`, the molecule was called inactive.

Turning to `CCCCCCCCOC(=O)CCCCCCCCC(=O)OCCCCCCCC`, the call was inactive.

For `CC(C)(C)c1ccc(O)c(C(C)(C)C)c1`, the outcome was inactive.

For `O=C(OCCOCCOC(=O)c1ccccc1)c1ccccc1`, the call was inactive.

For the molecule `CCCOc1sc(C(=O)N2CCC(c3cc(CN)ccc3F)CC2)c(C)c1Br`, the outcome was inactive.

Broadly, the AC50 is the concentration giving half of the maximal activity seen. In the case of `CCc1nn(C2CCCCC2)c2cc(C3(C#N)CCC(C(=O)O)CC3)ccc12` (stereo unspecified), the AC50 was 12.2 µM (active).

In the case of `COCC(C)OCC(C)O` (stereo unspecified), the molecule was called inactive.

For the molecule `CC(C)(C)CC(C)(C)c1ccc(O)c(-n2nc3ccccc3n2)c1`, the AC50 is 72.7 µM (active).

Take `CC(O)CO` (stereo unspecified): the result was inactive.

Consider `COc1ccc([N+](=O)[O-])cc1N`, for which the result was inactive.

For `CCCCCCCCCCCCN1CCCC1=O`, the outcome was inactive.

Take `OCCC(F)(F)C(F)(F)C(F)(F)C(F)(F)C(F)(F)C(F)(F)F`: the call was inactive.

With `CCCCCCCCCCCCc1ccccc1S(=O)(=O)O`, the AC50 was 13 µM (active).

On to `OCCC(F)(F)C(F)(F)C(F)(F)C(F)(F)C(F)(F)C(F)(F)C(F)(F)C(F)(F)F`, for which the call was inactive.

Consider `CCCCOCCO`, for which the molecule was classed as inactive.

With `CCCCCCCCCCCCCCCS(=O)(=O)Oc1ccccc1`, the call was inactive.

On to `CC(C)(C)c1cccc(C(C)(C)C)c1O`, for which the molecule was called inactive.

On to `CCC(=C(c1ccc(O)cc1)c1ccc(OCCN(C)C)cc1)c1ccccc1`, for which the AC50 is 69.4 µM (active).

`CC(C)CCCCCCOC(=O)CCCCC(=O)OCCCCCCC(C)C`: the molecule was classed as inactive.

`CN1CCN(c2ccccc2/C=C2\SCCN(c3ccc(Cl)c(Cl)c3)C2=O)CC1`: the AC50 is 71.9 µM (active).

Consider `O=C(O)Cc1cc(I)c(Oc2cc(I)c(O)c(I)c2)c(I)c1`, for which the AC50 is 54 µM (active).

Take `CC(=O)CC(C)(C)O`: the result was inactive.

Turning to `CCN(CC)CCNc1ccc(CNC=O)c2sc3ccc(OC)cc3c(=O)c12`, the AC50 was 9.92 µM (active).

`OC1CCC(C2CCCCC2)CC1` (stereo unspecified): the call was inactive.

Take `O=c1c(-c2ccc(O)cc2)coc2cc(O)ccc12`: the molecule was classed as inactive.

Regarding `CN(C)C=O`, the result was inactive.

Regarding `NC(=O)N(O)[C@@H]1C=C[C@H](Oc2cccc(Oc3ccc(F)cc3)c2)C1`, the AC50 is 82.6 µM (active).

Consider `CC[C@H](C)[C@@H](C(=O)O)n1sc2ccccc2c1=O`, for which the call was inactive.
